# Source: paper PMC4336329 (PLoS ONE, 2015)
# Among all 310,000 compounds or so, about 14,000 (4.5%) showed an effect of 50% or more. The effect is printed as a negative number. The sample holds strong results, similar compounds and a random draw of the others, so the mix is not that of the screen.
# Target: human ether-à-go-go-related gene (hERG) potassium channel (human, UniProt Q12809)
# Assay: primary screen, population patch clamp on CHO cells stably expressing hERG; higher = less effect of the substance
# 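Further: peak tail current of the secondary pulse compared with the same well before compound.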
# Chain of human ether-à-go-go-related gene (hERG) potassium channel (Q12809 whole entry, looked up): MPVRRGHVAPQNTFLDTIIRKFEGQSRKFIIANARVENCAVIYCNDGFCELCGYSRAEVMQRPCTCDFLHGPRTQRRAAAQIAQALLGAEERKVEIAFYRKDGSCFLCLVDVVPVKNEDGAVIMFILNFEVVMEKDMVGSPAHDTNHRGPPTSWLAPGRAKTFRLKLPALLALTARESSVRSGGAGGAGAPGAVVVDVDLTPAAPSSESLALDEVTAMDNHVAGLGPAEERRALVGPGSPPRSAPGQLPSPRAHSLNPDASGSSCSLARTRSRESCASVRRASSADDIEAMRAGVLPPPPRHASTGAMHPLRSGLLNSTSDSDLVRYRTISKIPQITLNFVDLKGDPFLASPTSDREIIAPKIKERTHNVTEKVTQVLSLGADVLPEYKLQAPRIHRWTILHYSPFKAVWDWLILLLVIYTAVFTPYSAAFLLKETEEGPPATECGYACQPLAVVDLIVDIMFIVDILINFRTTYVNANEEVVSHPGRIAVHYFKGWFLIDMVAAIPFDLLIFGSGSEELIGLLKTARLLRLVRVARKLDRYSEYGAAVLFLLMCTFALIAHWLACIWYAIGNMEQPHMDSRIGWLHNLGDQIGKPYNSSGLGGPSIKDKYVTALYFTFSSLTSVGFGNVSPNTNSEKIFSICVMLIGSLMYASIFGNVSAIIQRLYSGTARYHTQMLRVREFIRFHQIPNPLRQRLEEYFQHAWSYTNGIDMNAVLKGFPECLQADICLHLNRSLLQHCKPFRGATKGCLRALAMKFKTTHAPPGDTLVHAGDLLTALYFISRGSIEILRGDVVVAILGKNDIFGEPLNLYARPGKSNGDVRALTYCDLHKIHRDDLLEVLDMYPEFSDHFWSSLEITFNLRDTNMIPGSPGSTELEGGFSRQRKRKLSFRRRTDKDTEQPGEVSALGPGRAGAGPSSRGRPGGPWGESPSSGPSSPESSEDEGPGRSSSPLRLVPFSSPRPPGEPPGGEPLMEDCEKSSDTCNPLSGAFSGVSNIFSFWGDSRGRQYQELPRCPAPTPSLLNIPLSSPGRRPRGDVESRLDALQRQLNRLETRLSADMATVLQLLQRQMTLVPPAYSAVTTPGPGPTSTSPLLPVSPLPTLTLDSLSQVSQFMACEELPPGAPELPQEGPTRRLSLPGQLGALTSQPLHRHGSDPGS
row,SMILES,"hERG current change (%, negative = inhibition) at 10uM [%]"
1,COCCCNC(=O)c1ccc(CS(=O)(=O)c2ccc(OC)cc2)o1,5.86
2,Cc1ccccc1OCCNc1cc(N2CC(C)NC(C)C2)ccc1[N+](=O)[O-] (centres unmarked),-12.3
3,O=C(NCC1CCCO1)c1onc(CSc2cccc3ccccc23)c1C(=O)O (centres unmarked),14.4
4,Cc1ccc(C2=NN(C(=O)CSc3nnnn3C)C(c3ccco3)C2)cc1 (centres unmarked),17.1
5,CCOC(=O)Cn1c(S(=O)(=O)Cc2ccccc2Cl)nc(-c2ccccc2)c1-c1ccccc1,-6.2
6,COCCn1c(Cc2ccccc2)nnc1SCC(=O)Nc1ccccc1,5.83
7,CSc1n[nH]c2nc3c(c(=O)n12)C1(CCCCC1)Cc1ccccc1-3,-13
8,NC(=O)C1CCN(CCC(=O)Nc2cccc(Cl)c2)CC1,0.151
9,CCOC(=O)/C(C#N)=C/c1ccc(N2CCCCC2)cc1,-60.9
10,CCOc1cc(CN2CCCC(CNC(=O)c3ccc(F)cc3)C2)ccc1OC (centres unmarked),-66.2
11,CN(Cc1ccccc1)Cc1nc2c(c(=O)n(C)c(=O)n2C)n1Cc1ccccc1Cl,-5.6
12,Cc1c(NC(=O)CSc2nnc3c4ccccc4n(CCc4ccccc4)c3n2)c(=O)n(-c2ccccc2)n1C,-27.2
13,Cc1ccccc1C(=O)c1cccn1CC(=O)NCCCc1ccccc1,9.69
14,c1ccc(Nc2c(-c3ccco3)nc3ccccn23)cc1,9.75
15,CCC(CC)c1nnc(NC(=O)C2CC(=O)N(CCc3ccc(OC)c(OC)c3)C2)s1 (centres unmarked),-0.537
16,O=C(NC1CCS(=O)(=O)C1)c1cc(-c2ccccc2)nc2ccccc12 (centres unmarked),13.6
17,COc1ccccc1NC(=O)CSc1nc(=O)n(CCN(C)C)c2c1CCCC2,-40.4
18,CN(C)c1cccc(N=C2C=C(N3CCOCC3)CC(C)(C)C2)c1,-60.5
19,CC(Oc1ccccc1Cl)C(=O)Nc1ccc(S(=O)(=O)Nc2nccs2)cc1 (centres unmarked),-0.857
20,CC(C)(C)OC(=O)N1CCOCCOCCN(C(=O)OC(C)(C)C)CCOCCOCC1,7
21,CN(CC1CCCN(CCc2ccc(Cl)cc2)C1)C(=O)C(=O)c1ccco1 (centres unmarked),-74.5

row,SMILES,"hERG current change (%, negative = inhibition) at 10uM [%]"
1,Nc1nc(CN2CCN(c3ccccc3F)CC2)nc(Nc2ccccc2)n1,-57.1
2,Cc1ccc(C2CC(=O)C(C=NCCN3CCN(C(=S)Nc4ccc(F)cc4)CC3)=C(O)C2)cc1 (centres unmarked),-58.6
3,Cc1cc(NC(CC(C)C)C(=O)O)nc(Cc2ccccc2)n1 (centres unmarked),9.96
4,Cc1cccc(C)c1NC(=S)N(CCN(C)C)C(C)c1cccnc1 (centres unmarked),-9.34
5,CC(=O)c1cc(NC(=O)c2ccccc2)c(=O)oc1/C=C/N(C)C,-12.1
6,COc1ccc(C(=O)N2CCN(C(=O)c3ccc(-c4ccccc4)cc3)CC2)cc1OC,-43.6
7,CN(N)N=Nc1nc2c([nH]1)c(=O)n(C)c(=O)n2C,0.0258
8,O=P(Nc1c(Cl)cccc1Cl)(c1ccccc1)c1nc2c(s1)CCCC2 (centres unmarked),10
9,Cc1c(C(=O)NCCc2ccccc2)oc2ccccc12,1.98
10,O=C(COc1cccc2c1CCN(Cc1ccc(Br)cc1)C2=O)NCc1ccco1,-70.6
11,CCN1CCN(CCc2nc3cc(NC(=O)COc4ccccc4)ccc3n2C)CC1,-49.8
12,O=C(CCSCCc1ccccn1)Nc1c(F)c(F)c(F)c(F)c1F,-23.3
13,COc1ccc(-c2nnc(SCC#CCO)o2)cc1OC,4.93
14,CC(C)(C)n1nnnc1C(c1ccc(Cl)cc1)N1CCSCC1 (centres unmarked),-0.553
15,Cc1cc(C)n2nc(C(=O)OCCOc3ccc(F)cc3)nc2n1,-12.3
16,CC(C)=C(NC(=O)c1ccccc1Br)C(=O)NCCc1nc2ccccc2[nH]1,3.68
17,Cc1cccn2c(=O)nc(SCC(=O)N3CCCCC3)nc12,-18.6
18,CN(Cc1ccon1)Cc1cn[nH]c1-c1ccc(-c2ccccc2)cc1,-10.4
19,O=C(C1CCC1)N1CCN(c2ccc(C(F)(F)F)cc2[N+](=O)[O-])CC1,-64
20,CCCCCCCN1C2=NCCN2c2ccccc21.Cl,-79.6
